Screens as filed in PubChem.
Anthrax LF prot = blocks Bacillus anthracis lethal factor protease; 360,000 tested, 0.12% active; multiplex microsphere protease cleavage assay, LF; AID 588501; inhibition, % at 10 µM; P15917; also: plate controls were buffer without enzyme for full effect and enzyme alone for no effect
Target sequence (P15917 whole entry, looked up): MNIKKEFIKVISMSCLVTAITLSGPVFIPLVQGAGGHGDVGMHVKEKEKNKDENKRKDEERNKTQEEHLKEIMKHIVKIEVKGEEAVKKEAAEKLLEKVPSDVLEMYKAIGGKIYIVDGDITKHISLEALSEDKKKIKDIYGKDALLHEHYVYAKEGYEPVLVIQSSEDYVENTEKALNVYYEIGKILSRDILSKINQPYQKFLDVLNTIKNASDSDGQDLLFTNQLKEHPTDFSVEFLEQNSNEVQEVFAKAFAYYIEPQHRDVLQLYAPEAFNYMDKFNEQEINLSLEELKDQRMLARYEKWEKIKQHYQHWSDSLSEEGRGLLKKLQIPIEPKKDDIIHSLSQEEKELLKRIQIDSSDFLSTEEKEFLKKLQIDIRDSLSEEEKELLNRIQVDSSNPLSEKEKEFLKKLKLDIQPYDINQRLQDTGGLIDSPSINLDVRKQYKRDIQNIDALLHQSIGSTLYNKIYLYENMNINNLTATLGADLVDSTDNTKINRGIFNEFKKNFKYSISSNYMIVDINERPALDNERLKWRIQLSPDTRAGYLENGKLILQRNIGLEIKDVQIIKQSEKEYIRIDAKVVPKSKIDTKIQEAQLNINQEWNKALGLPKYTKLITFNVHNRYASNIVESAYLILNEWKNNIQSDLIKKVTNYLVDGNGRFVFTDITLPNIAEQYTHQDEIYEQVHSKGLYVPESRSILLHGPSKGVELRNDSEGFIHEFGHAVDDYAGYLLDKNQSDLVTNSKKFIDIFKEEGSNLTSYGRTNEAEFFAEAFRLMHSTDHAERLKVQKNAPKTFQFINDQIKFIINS
BoNT A protease = inhibitors of Botulinum neurotoxin A light chain protease. multiplex microsphere protease substrate cleavage, flow cytometry. inhibition, % at 10 µM. 360,000 tested, 0.17% active; also: plate controls were buffer without enzyme for full effect and enzyme alone for no effect
Autofluor counter = flagged as autofluorescent in microsphere protease counterscreen; compound autofluorescence counterscreen, microsphere flow cytometry; hits give high values; fluorescence intensity (test concentration not listed); 360,000 tested, 3.1% active; AID 624483; in the data active = fluorescence intensity above about 16000; inconclusive = no clear call, values can overlap the other calls
MazF activator = activators of E. coli MazEF toxin-antitoxin RNase; P0AE70; FAM/BHQ RNA-DNA oligo cleavage fluorescence, 5 h; activation, % at 20 µM; 350,000 tested, 0.32% active; in the data active = activation above about 50%
BoNT-F LC inh = blocks Botulinum neurotoxin F light chain protease; 360,000 tested, 0.22% active; Multiplex microsphere protease cleavage assay, flow cytometry; inhibition, % at 10 µM; in the data active = inhibition above about 35%, passing the limit was not always enough; inconclusive = no clear call, values can overlap the other calls; also: plate controls were buffer without enzyme for full effect and enzyme alone for no effect
Starred values were filed as active, the others as inactive; ? = inconclusive; nt = no result given. This is a sample that favours compounds with a hit; in the whole collection about 3.6% have one here. Rule as the data show it, unless noted: active = inhibition above about 30%; inconclusive = no clear call, values can overlap the other calls; inactive = below that.

SMILES	Anthrax LF prot	BoNT A protease	Autofluor counter	MazF activator	BoNT-F LC inh
Cc1ccc(-c2ccc(CCC(=O)O)n2-c2ccc(O)cc2)cc1	-1.2	2.0	10421	-22.2	-0.7
CN(C)C1CCCCC=CC(=O)NC1 (centres undefined)	-2.0	0.5	2708	-1.4	-2.5
O=P(Cc1ccccc1O)(c1ccccc1)c1ccccc1	1.2	-1.7	2537	0.9	-17.4
CC(C)(C)c1ccc(C(=O)Nn2c(CCC(=O)O)ccc2-c2cccs2)cc1	-1.4	-2.4	17160*	3.2	-0.5
Cc1ccc(C(=O)N/C(=C\c2cccs2)C(=O)NCCc2c[nH]c3ccccc23)cc1C	-3.2	-1.6	16774*	-2.6	-6.2
CC(=O)c1cc(CCC(=O)NC2CCCCCC2)oc1C	-2.6	-0.3	4652	4.4	4.6
COc1ccc(-n2nnnc2SCC(=O)N(C)C2CCS(=O)(=O)C2)cc1 (centres undefined)	-6.1	-0.1	3965	-4.6	-15.8
CC(=O)Oc1ccc(N2C(=O)C3C4C=CC(C5CC45)C3C2=O)cc1[N+](=O)[O-] (centres undefined)	2.7	1.0	2615	3.4	-6.1
Cc1cccc(C)c1NC(=O)CSc1nnc(-c2ccco2)n1N	0.4	1.2	21789*	-1.4	0.2
Cn1c(=O)c(C(=O)NCc2ccccc2Cl)c(O)c2ccccc21	2.4	-1.9	3000	53.8*	5.1
O=[N+]([O-])c1cccc(S(=O)(=O)N2CCC(c3nc(-c4ccncc4)no3)CC2)c1	-5.3	-0.6	6157	-0.7	-5.5
O=C(CSc1nnc(-c2ccccc2)n1-c1ccccc1)c1ccc[nH]1	-0.7	0.3	2210	5.8	-8.4
Cn1ccnc1Sc1nc(Nc2cccc(Cl)c2)nc(N2CCOCC2)n1	-3.8	-0.5	22665*	9.8	-2.3
CC(C)(C)c1ccc(-c2nc(C=O)c3ccccn23)cc1	20.6	?	18863*	4.8	20.8
Cc1ccc(NC(=O)CSc2nnc(-c3cc(C)[nH]n3)n2N)c(C)c1	-0.7	-0.3	4420	2.9	2.7
CCOC(=O)C1CCCN(S(=O)(=O)c2cc3c4c(c2)CCC(=O)N4CCC3)C1 (centres undefined)	1.6	1.1	5769	0.1	13.5
CC(=O)c1ccc(NC(=O)CCc2c(C)nc3ncnn3c2C)cc1	-0.5	-0.4	5617	0.7	-1.5
O=C(NCC1CCN(c2ccc(S(=O)(=O)N3CCOCC3)cc2)CC1)c1cccc(Cl)c1	-5.3	-3.3	18496*	2.8	18.3
CCN(CC)c1ccc(/C=N/n2nnnc2N)c(O)c1	-5.3	2.6	22051*	7.5	-4.3
CCc1nnc(NC(=O)C2CCCN(c3nc(C)cc(C)n3)C2)s1 (centres undefined)	-1.0	2.1	18689*	-3.6	-1.2
Cc1cccc(N2CCN(C(=O)CSCc3c(C)noc3C)CC2)c1C	0.6	-0.4	23925*	7.8	-1.5
CCc1nc2ccc(C(=O)Nc3cccc(OCC(=O)N(C)C)c3)cn2c1N(CCC(C)C)CCN(C)C	-6.6	-0.7	3905	nt	-7.0
O=C(NCCC1=CCCCC1)c1ccc(Cl)c(S(=O)(=O)N2CCOCC2)c1	-1.6	2.4	15742	-7.2	2.7
COC(=O)c1ccccc1NC(=S)NC(=O)COc1ccccc1Cl	-6.0	?	20710*	42.1	-5.6
CC(NS(=O)(=O)c1ccccc1)C(N)=O (centres undefined)	-7.1	-2.1	17096*	1.9	-3.4
SMILES	Anthrax LF prot	BoNT A protease	Autofluor counter	MazF activator	BoNT-F LC inh
COc1ccc(C)cc1S(=O)(=O)N1CCCC(C(=O)N2CCOCC2)C1 (centres undefined)	0.4	-9.9	7881	-0.4	-20.7
CC(=O)NS(=O)(=O)c1ccc(NC(=O)c2ccccc2F)cc1	-3.0	-1.4	23846*	1.2	-2.4
CC(C)=CCC/C(C)=C/CNC(=O)C[C@H]1C[C@H](C(=O)N2CCCCC2)[C@@]2(CCc3ccccc3)c3[nH]c4cc(-c5ccco5)ccc4c3CCN2C1=O	-3.8	-0.3	4021	75.4*	-7.3
COc1cccc(-n2c(SCC(=O)Nc3sc4c(c3C(N)=O)CCC4)nc3ccccc3c2=O)c1	-2.9	-0.7	16606*	0.2	-1.8
N#Cc1c(SCC(N)=O)nsc1SCc1ccccc1Cl	0.4	-0.1	2156	2.8	-2.6
COc1cccc(N2CCN(C3CC(=O)N(c4ccc(Cl)c(Cl)c4)C3=O)CC2)c1 (centres undefined)	-5.7	-0.8	4291	2.6	-6.4
Cc1cc2c3c([nH]c2cc1S(=O)(=O)NCCCOC(C)C)CC(C)(C)CC3=O	-3.4	-11.3	3352	6.2	-19.0
COc1ccccc1OCCNC1CCCC1	2.7	0.4	21707*	-5.2	1.9
CC(/C=N/NC(=O)c1cc(-c2ccncc2)nc2ccccc12)=C\c1ccco1	-6.3	1.2	16302*	-4.7	-0.7
O=S(=O)(Nc1ccc2c(c1)nc1n2CCOC1)c1ccc(Cl)cc1	1.7	1.1	22037*	4.0	2.5
CCc1cc(C(=O)NNC(=S)Nc2cccc(C)c2)cs1	0.6	-4.9	21356*	1.1	-6.7
COc1ccc(-n2c(-c3ccccc3)cc3c2CCCC3=O)cc1	-3.9	?	22566*	13.9	3.3
COc1cc2[nH]c(=S)n(N(C(C)=O)C(C)=O)c(=O)c2cc1OC	0.4	2.2	22631*	4.7	1.0
Cc1oc2cc3oc(=O)c(CCC(=O)NCc4ccccn4)c(C)c3cc2c1C	2.1	0.1	4948	1.7	-3.1
O=C(N=C1SC2CS(=O)(=O)CC2N1c1ccccc1Cl)C1CCCO1 (centres undefined)	-2.6	-0.7	5467	4.9	-3.7
Cc1noc(C)c1CSCC(=O)N(C)CC(=O)Nc1ccccc1C(F)(F)F	2.8	-0.6	6406	5.6	4.3
CCn1c(SCc2ccccc2)nnc1-c1ccc(S(=O)(=O)N2CCCCC2)cc1	5.3	2.0	8642	3.0	10.2
O=C(C1CCCN(S(=O)(=O)c2ccccc2)C1)N1CCN(c2ccccc2)CC1 (centres undefined)	-2.5	3.6	3835	4.7	8.1
COc1ccc(-c2noc(CCC(=O)NCc3cccnc3)n2)cc1	1.1	-0.9	23172*	-1.0	-4.4
COc1ccc(Cn2nnnc2C(c2ccc(N(C)C)cc2)N2CCC(C(N)=O)CC2)cc1 (centres undefined)	-9.3	-0.9	3766	-3.8	-6.1
COc1ccc(NC(=S)NCCc2ccccc2OC)c(OC)c1	-7.8	-0.2	16398*	11.0	-0.9
COc1cccc(-c2ccc(=O)n(CC(=O)NCCN3CCOCC3)n2)c1	-1.8	-4.8	25197*	-6.7	-7.5
CC(C)(C)c1ccc(C(=O)N2CCC(C(=O)NCC3CCCO3)CC2)cc1 (centres undefined)	-2.6	0.6	22225*	-1.3	1.8
CCC(C)NC(=O)c1ccccc1NC(=O)c1ccc(CSc2ccc(C)cc2)cc1 (centres undefined)	-3.5	-2.9	17124*	-2.9	-6.1
